Source: PubChem BioAssay AID463212 (Sanford-Burnham Center for Chemical Genomics, 2010)
About 4,400 (1.3%) of roughly 330,000 compounds were called active.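 Rule for the calls: active = growth inhibition of the mutant yeast at or above 50%; inactive = the rest.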 Only a selection was taken, and actives are over-represented in it overall.

Assay: growth inhibitors of tim23-1 mutant yeast, primary screen, luminescence, uHTS (AID 463212);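 note: temperature-sensitive mutant grown at 25 °C; plate controls were DMSO-treated mutant yeast for no effect and medium wells lacking yeast for full effect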
Settings: S. cerevisiae tim23-1 growth, BacTiter-Glo luminescence, 24 h; at 20 µM; active compounds read high

inhibition, inactive:
COc1ccc([N+](=O)[O-])cc1C1NN=C(c2cccc3ccccc23)S1 (stereo not given) 0.511%
O=C1OCCN1C(=O)[C@H]1[C@H](c2ccc(F)cc2)C(c2ccccc2)=NN1c1ccc(Br)cc1 41.6%
O=C(COC(=O)/C=C/c1cn(-c2ccccc2)nc1-c1cccnc1)Nc1ccc(Cl)cc1Cl 20.1%
CCCc1cc(=O)[nH]c(SCC(=O)OCc2ccccc2)n1 6.03%
COC(=O)c1sccc1NN1C(=O)c2ccccc2C1=O 13.6%
CCCc1cc(C(=O)Nc2ccc(Cl)cn2)cs1 33%
Cc1ccc(S(=O)(=O)NC(=O)N2CCCN(Cc3ccc(F)cc3)CC2)cc1 -9.12%
CCN=c1sc(C(=O)Nc2ccccc2)c(C)n1CC -9.39%
Clc1ccc(Cc2nnc(-c3cccs3)o2)cc1 15%
CCN(CC(=O)Nc1ccc(OC)cc1)C(=O)c1ccc(=O)n(Cc2ccccc2)n1 7.12%
CCc1nc2sc(C(=O)O)c(N)c2c2c1CCCC2 -17.3%
COC(=O)c1cc2occc2n1Cc1nc(-c2ccccc2C)oc1C 4.08%
O=C(O)C1CCCN(CCC=C(c2ccccc2)c2ccccc2)C1 (stereo not given) 4.65%
CN(Cc1ccccc1)C(=O)COC(=O)c1ccccc1Nc1ccccc1 42%
COC(=O)c1c(NC(=O)C2CC(C)=C(C)CC2C(=O)O)sc2c1CCCCC2 (stereo not given) 27.7%
CCN(CC)C(=O)N1CCN(C(=O)c2ccc(C)cn2)CC1 8.95%
CCc1cccc(NC(=O)CCCN2C(=O)C(c3ccccc3)Oc3cccnc32)c1 (stereo not given) 35.3%
CCc1cccc(C)c1N1C(=O)CN(Cc2ccccc2)C1=S 46.7%
Cc1c(NC(=O)CCC2CCCCC2)cc(C(=O)N2CCOCC2)cc1[N+](=O)[O-] 7.43%
Fc1ccc(-c2ccc(NCCN3CCOCC3)nn2)cc1 -3.29%
COc1ccc(/C=N/Nc2ccccc2C(=O)O)cc1 17%
Cc1ccc(NC(=O)c2cc(-c3ccccc3O)n[nH]2)cc1C -2.65%
Cc1c(C(=O)N2CCCc3ccccc32)oc2ccccc12 23.8%
COc1ccccc1CNC(=O)C1Cc2ccccc2C(=O)O1 (stereo not given) 17.7%
CC1Sc2ccc(C(=O)NCc3ccccc3Cl)cc2NC1=O (stereo not given) 9.69%
COc1cccc(CNc2ncc(-c3ccccc3)n2C)c1 -8.62%
Nc1nnnn1CC(=O)N/N=C/c1ccc(-c2cccc(Cl)c2)o1 1.59%
O=C(CCCNS(=O)(=O)c1cccc2nsnc12)NCCN1CCN(c2ccccc2F)CC1 1.63%
Cc1ccc(C)c(OCc2cc(C(=O)N3CCN(c4cnccn4)CC3)no2)c1 23.9%
COc1ccc(OC)c(NC(=O)CN(Cc2ccc(Cl)cc2)S(C)(=O)=O)c1 9.4%
CC1(C)COC(c2cccn2Cc2ccccc2Cl)=N1 2.43%
Cc1ccc(-n2c(SCC(=O)N/N=C/C=C/c3ccccc3[N+](=O)[O-])nc3ccccc3c2=O)cc1 12.1%
CC(=O)Oc1ccc(C(C)=O)c2c1OCCO2 5.79%
CC1CCC(NC(=O)C2c3ccccc3C(=O)N2Cc2ccc3c(c2)OCO3)CC1 (stereo not given) 9.09%
O=C(CNC(=O)c1ccc(-c2ccccc2)cc1)OCc1ccc(Cl)cc1 -7.6%
NC(=S)c1ccc(C(N)=S)o1 -0.65%
CCOc1ccccc1NC(=O)c1cc(S(=O)(=O)N2CCC3(CC2)OCCO3)ccc1F 24.5%
CC(C)CC(=O)N1CCN(Cc2ccccc2Br)CC1 1.68%
O=C(O)c1cccc(NC(=S)N/N=C/c2c[nH]c3ccccc23)c1 7.37%
Cc1cc(NC(=O)CSC2=NS(=O)(=O)c3cc(Cl)ccc3N2)no1 11.8%
COC(C[C@H](O)CC(=O)[C@@H](C)OCc1ccccc1)OC 8.93%
O=C1N[C@@H](Cc2ccccc2)C(=O)N2[C@H]1C[C@]1(Br)c3ccccc3N(S(=O)(=O)c3ccccc3)[C@H]21 5.8%
Clc1ccc(-c2nnc(-c3ccccc3)nc2N2CCSCC2)cc1 45.4%
COc1ccc(NC(=O)/C(C#N)=C\c2cc(OC)c(OCc3ccc(C(=O)O)cc3)cc2Br)cc1 20.5%
COc1ccc(-c2cc(C)nc3nc(N)nn23)cc1 8.84%
Cc1ccc2c(c1)C1C[N+](C)(CC(=O)c3ccccc3)CCC1N2C(=O)c1ccccc1Cl (stereo not given) -4.6%
CSc1ccccc1NC(=O)COC(=O)CCCOc1ccc(C)cc1 -1.47%

inhibition, active:
COc1cccc(C2Nc3cccc4cccc(c34)N2)c1 57.5%
Clc1ccc(C2CC(c3cccs3)n3ncnc3N2)cc1Cl (stereo not given) 50.5%
COCCNC(=O)/C(C#N)=C/c1cccc(OCc2ccccc2)c1 68.2%
O=C(Nc1ccccc1)c1ccc2c(c1)OCCCO2 51%
O=C(NC(=S)Nc1cccc2c(O)cccc12)c1cccc(Br)c1 68.6%
COC(=O)c1c(NC(=O)COc2ccc(Cl)cc2Cl)sc2c1CC(C)(C)NC2(C)C 60.1%
CCCc1[nH]nc2c1C(c1ccc(Br)s1)C(C#N)=C(N)O2 (stereo not given) 86.6%
O=C(N/N=C\c1cc(Br)c(Br)o1)C1COc2ccccc2O1 (stereo not given) 50.2%
N#C/C(=C\c1ccccc1C(F)(F)F)C(=O)Nc1ccccc1F 71.2%
O=c1c2cc(Br)ccc2nc(-c2cccc(Cl)c2)n1O 65.8%
CC1(C)C=Cc2c(ccc3c2OC[C@@H](c2ccc(O)cc2O)C3)O1 81.8%
Cc1ccc(Oc2cnn(-c3ccccc3)c(=O)c2Br)cc1 55.2%
O=[N+]([O-])c1ccc(C=Nc2ccc(Cl)cc2Cl)s1 60.2%
